# IL1B cytotox: cytotoxicity in IL-1B stimulated HUVEC, primary screen, cytotoxicity control for IL-1B NFkB translocation project, imaging, Hoechst nuclear count, IL-1B stimulus; HUVEC cell count loss; AID 845, 2007; 0.41% of 94,000 active; cell count reduction, % at 2 µM;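 active means cell count reduction more than 3 SD above the screen-wide mean, cut at about 70% in these data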;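 further: normalized per plate to untreated control cells as the no-loss baseline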
# ERb coact inh: inhibitors of ERβ-SRC1 coactivator interaction, primary screen, biochemical, TR-FRET, ERβ LBD, SRC-1 peptide. Estrogen receptor beta (Homo sapiens), Q92731. TR-FRET ER-beta LBD / SRC1-Cy5 peptide binding; receptor agonist-loaded with 1 µM estradiol. inhibition, % at 25.6 µM. 1.3% of 86,000 active. AID 633, 2007;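 active means compounds whose percent inhibition of the receptor-coactivator binding signal exceeds about 50% in the single-dose screen, limit read from the data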;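 further: 0% = receptor plus peptide wells without compound and 100% = peptide-only wells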
# Target sequence (Q92731 whole entry, looked up, the tested form may be a part): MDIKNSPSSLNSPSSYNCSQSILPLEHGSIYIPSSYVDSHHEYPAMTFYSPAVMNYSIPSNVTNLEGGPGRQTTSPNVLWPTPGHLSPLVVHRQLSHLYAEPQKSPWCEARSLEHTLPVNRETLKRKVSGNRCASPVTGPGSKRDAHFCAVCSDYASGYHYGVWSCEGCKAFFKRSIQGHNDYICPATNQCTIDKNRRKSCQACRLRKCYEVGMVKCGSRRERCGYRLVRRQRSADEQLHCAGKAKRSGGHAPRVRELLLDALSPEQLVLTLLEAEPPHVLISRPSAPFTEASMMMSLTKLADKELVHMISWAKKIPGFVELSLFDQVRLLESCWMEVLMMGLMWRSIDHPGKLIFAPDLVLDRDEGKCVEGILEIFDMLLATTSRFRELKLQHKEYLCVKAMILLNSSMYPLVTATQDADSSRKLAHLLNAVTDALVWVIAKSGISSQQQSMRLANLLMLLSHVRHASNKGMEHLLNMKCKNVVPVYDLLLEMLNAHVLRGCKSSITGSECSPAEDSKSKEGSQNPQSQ
# ERa SRC1 inh: ERα–SRC-1 coactivator interaction inhibitors, primary screen, biochemical, TR-FRET, ERα LBD, estradiol-bound | Estrogen receptor (Homo sapiens), P03372 | 1.7% of 86,000 active | AID 629, 2007 | TR-FRET ER-alpha LBD / SRC-1 peptide | inhibition, % at 25.6 µM; in the data active means inhibition above about 50%;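 further: 0% = receptor plus peptide control and 100% = peptide only without receptor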
# NFkB transloc pot: enhancers of NFkB p65 translocation in HUVEC – imaging, IL-1B stimulus, high-content imaging, primary screen; HUVEC IL-1B NFkB p65 nuclear translocation imaging; activation, % at 2 µM; 0.3% of 94,000 active;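 active means activation above 40%, about the mean plus 3 SD, also judged a hit on visual image review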;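 further: percent activation is computed from the nuclear over cytoplasmic p65 intensity ratio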
# NFkB transloc inh: inhibitors of IL-1B driven NFkB p65 nuclear import, primary screen, imaging, HUVEC, IL-1B stimulus, high-content imaging. HUVEC IL-1B NFkB p65 nuclear translocation imaging. inhibition, % at 2 µM. 0.43% of 94,000 active. AID 796, 2007;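 active means inhibition above about 30% together with a positive call from visual inspection of the well image, limit read from the data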;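 further: nuclear over cytoplasmic p65 intensity ratio measured by imaging; 0% = IL-1B stimulated DMSO wells and 100% = unstimulated DMSO wells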
# ERa SRC1 pot: enhancers of ERα–SRC-1 coactivator binding, primary screen, biochemical, TR-FRET, ERα LBD, low estradiol; AID 639, 2007; Estrogen receptor (Homo sapiens), P03372; coactivator binding (% of control), % at 25.6 µM; 1.3% of 86,000 active; TR-FRET ERalpha-LBD/SRC-Cy5 coactivator binding, 2 h; 100 = basal binding, no effect; in the data active means activity above about 200%;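 further: binding measured in presence of low estradiol as agonist stimulus; 0% = peptide alone without receptor and 100% = receptor with peptide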
# * marks the source's active call; other numbers are inactive results; nt = not tested or not shown; [ ] = another dose, or the depositor's remark. This is a sample that favours compounds with a hit; in the whole collection about 3.6% have one here.
SMILES,IL1B cytotox,ERb coact inh,ERa SRC1 inh,NFkB transloc pot,NFkB transloc inh,ERa SRC1 pot
COc1cccc(CNC(=O)c2nnn(CC(=O)Nc3ccc(C)c(C)c3)c2N)c1,nt,13,36,nt,nt,287*
Cn1c(=O)c2c(nc3sccn32)n(C)c1=O,-10,0,-6,-3,3,105
Cc1ccc2[nH]c3c(NCc4ccco4)ncnc3c2c1,7,26,16,1,-1,81
CC1S/C(=C(\C#N)C(=O)NCc2ccco2)N(c2ccc(F)cc2)C1=O (stereo unspecified),8,5,1,12,-12,98
COc1ccc(C2=NN(C)C(=NCc3ccccc3)SC2)cc1,-5,-14,-7,-36,36*,101
CCc1c(C)sc(NC(=O)c2cc(-c3ccco3)on2)c1C#N,6,-24,5,1,-1,73
COc1cc(C)c(S(=O)(=O)NCc2ccc3c(c2)OCO3)cc1C,4,0,66*,-12,12,79
O=C(Nc1ccc(N2CCN(c3ccc(O)cc3)CC2)cc1)Oc1ccccc1,-24,57*[fluorescence artefact?],95*[fluorescence artefact?],7,-7,30
COc1ccc(CNC(=O)c2cc3c(=O)n4ccccc4nc3n(Cc3cccnc3)c2=N)cc1,-25,42,78*[fluorescence artefact?],17,-17,53
O=c1c(-c2ccnn2-c2cccc(Cl)c2)cnc2n1CCS2,-4,-5,-1,8,-8,97
CCOc1ncccc1C(=O)OCc1cc(=O)oc2c(C)c(C)ccc12,nt,44,48,nt,nt,287*[fluorescence artefact?]
CCSC(SCC)[C@H](O)[C@@H](O)[C@H](O)[C@H](O)CO,nt,1,-6,nt,nt,775*[fluorescence artefact?]
CCC(COC(=O)Nc1cccc(C)c1C)NC(=O)OCC(C)C (stereo unspecified),3,-6,0,-31,31*,126
CC(C)(C)C(=O)Nc1nnc(Cc2ccccc2)s1,-26,-6,-3,42*,-42,100
COC(=O)C1=C(C)Nc2nnnn2C1c1cccnc1 (stereo unspecified),12,-16,-20,-34,34*,102
O=C(c1cnsn1)N1CCN(c2ccccn2)CC1,-10,1,-5,-1,1,85
N#Cc1c(OCC(=O)c2ccccc2)nc2c(c1-c1ccco1)CCc1ccccc1-2,31,13,15,-8,8,230*
COc1cc(Br)cc2cc(C(=O)N3CCCCC3C)c(=O)oc12 (stereo unspecified),1,9,3,11,-11,108
Cn1c(=O)cc(SCC(=O)NCc2cccnc2)c2ccccc21,-7,-16,-3,13,-13,113
O=C(O)c1cc2nc(-c3ccc(F)cc3)cc(C(F)(F)F)n2n1,-5,36,25,8,-8,60
O=C(COc1ccccc1)Nc1cccc(-c2nnc(-c3ccccc3)o2)c1,nt,10,2,nt,nt,125
CC1CCN(S(=O)(=O)c2ccc(Br)s2)CC1,-7,-7,-33,27,-27,105
CC(OC(=O)c1cccs1)C(=O)NCc1ccc2c(c1)OCO2 (stereo unspecified),8,5,2,-7,7,102
C=CCn1c(SCc2cc(=O)n3ccsc3n2)nc2sc(C)c(C)c2c1=O,nt,33,57*[fluorescence artefact?],nt,nt,72
CN(CCC#N)S(=O)(=O)c1ccc2c(c1)c(=O)n(C)c(=O)n2C,-8,0,-2,9,-9,110
SMILES,IL1B cytotox,ERb coact inh,ERa SRC1 inh,NFkB transloc pot,NFkB transloc inh,ERa SRC1 pot
Cc1ccc(CN(Cc2cc3cc(C)ccc3[nH]c2=O)C(=O)N2CCOCC2)cc1,-36,-6,0,8,-8,484*
O=C(c1ccc(COc2ccccc2Br)o1)N1CCCCCC1,-13,12,16,-2,2,101
Cc1ccc(NCC(=O)N/N=C/c2ccc(OC(=O)c3ccco3)cc2)cc1,4,nt,nt,-10,4,nt
O=C(CCCCCn1c(=S)[nH]c2cc3c(cc2c1=O)OCO3)N1CCN(C2CCCCC2)CC1,6,10,45,33,-33,110
COc1cc2cc(C(c3nnnn3C3CCCC3)N3CCCCC3)c(=O)[nH]c2cc1OC (stereo unspecified),2,1,-4,2,-2,119
CC(SC1CCCC1)C(=O)NC(C)(C#N)C(C)C (stereo unspecified),-69,0,3,-3,4,118
O=S(=O)(c1ccc2ccccc2c1)N1CCC(c2nc(-c3ccncc3)no2)CC1,-13,-14,-17,3,-3,109
CCC(=O)Nc1ccc(S(=O)(=O)Nc2cccnc2)cc1,3,77*[fluorescence artefact?],-4,-3,3,107
COC(=O)c1cccc(N(C(=O)c2cnccn2)C(C(=O)NCc2ccccc2)c2ccco2)c1 (stereo unspecified),-6,nt,nt,11,-11,nt
CCOc1ccc(N2CC(=O)N/C2=N\c2nc(C)cc(C)n2)cc1,2,2,-6,-6,6,106
COc1ccc(NC(=O)Cn2nnc(-c3ccccc3NC(=O)C3CC3)n2)cc1,nt,4,5,nt,nt,106
O=C(NC1CCSC1=O)c1ccccc1 (stereo unspecified),-19,-6,4,7,-7,140
Cc1cc(C)nc(NS(=O)(=O)c2ccc(NC(=O)CCCN3C(=O)c4ccccc4C3=O)cc2)n1,nt,2,0,nt,nt,82
CCOC(=O)C1=c2/c(=C/c3ccccc3OC)c(N)c(C#N)n2C(=O)C(c2ccccc2OC)S1 (stereo unspecified),-13,52*,63*,12,-12,129
CC(C)Cn1c(N)c(C(=O)COC(=O)c2cc(-c3ccco3)nc3ccccc23)c(=O)n(C)c1=O,-56,80*[fluorescence artefact?],91*[fluorescence artefact?],13,-13,38
COc1ccccc1-c1cc(C(=O)NC(C)c2ccccc2)no1 (stereo unspecified),2,-23,-9,23,-23,276*[fluorescence artefact?]
O=S(=O)(N1CCCCC1)N1CCN(CC(O)COc2ccc3cc(Br)ccc3c2)CC1 (stereo unspecified),1,-8,-5,30,-30,253*
N#C/C(=C/c1ccc(N2CCOCC2)c([N+](=O)[O-])c1)C(N)=O,27,-12,-4,-1,2,103
CCn1cc(-c2cc(C(F)(F)F)n3nc(C(=O)O)cc3n2)c(C)n1,10,75*[fluorescence artefact?],64*[fluorescence artefact?],-1,1,23
CCOC(=O)c1[nH]c(C)c(CN(CCc2ccccc2)C(=O)CCC(=O)O)c1C,-21,-8,-10,-2,2,104
CNc1ccc(Br)cc(C(=O)/C=C/c2cccc(OC)c2)c1=O,4,-4,66*[fluorescence artefact?],3,-3,66
